TDP1 block: qHTS Assay for Inhibitors of Tyrosyl-DNA Phosphodiesterase (TDP1) | Tyrosyl-DNA phosphodiesterase 1 (Homo sapiens), Q9NUW8 | recombinant TDP1, AlphaScreen DNA substrate cleavage | Potency, µM (series often up to 130 µM), without a hit: at the highest dose activity change, negative = inhibition, actives largely listed as inhibitors | 350,000 tested, 0.28% active; also: nearly all actives have a fitted effect of over 40% in size
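Enzyme-compound mixtures sat 15 min at room temperature, followed by a 5 min reaction with 15 nM final substrate and 10 min with AlphaScreen beads. Recombinant human Tdp1 was used at 1 nM final.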
VDR inh: Inhibitors of the vitamin D receptor (VDR): qHTS. 400,000 tested, 0.93% active. Vitamin D3 receptor (Homo sapiens), P11473. Potency, µM, inactives show max response, negative = inhibition, hits mostly inhibitors. VDR-SRC2-3 peptide fluorescence polarization, 2 h. AID 504847, 2011
Target sequence (P11473 whole entry, looked up): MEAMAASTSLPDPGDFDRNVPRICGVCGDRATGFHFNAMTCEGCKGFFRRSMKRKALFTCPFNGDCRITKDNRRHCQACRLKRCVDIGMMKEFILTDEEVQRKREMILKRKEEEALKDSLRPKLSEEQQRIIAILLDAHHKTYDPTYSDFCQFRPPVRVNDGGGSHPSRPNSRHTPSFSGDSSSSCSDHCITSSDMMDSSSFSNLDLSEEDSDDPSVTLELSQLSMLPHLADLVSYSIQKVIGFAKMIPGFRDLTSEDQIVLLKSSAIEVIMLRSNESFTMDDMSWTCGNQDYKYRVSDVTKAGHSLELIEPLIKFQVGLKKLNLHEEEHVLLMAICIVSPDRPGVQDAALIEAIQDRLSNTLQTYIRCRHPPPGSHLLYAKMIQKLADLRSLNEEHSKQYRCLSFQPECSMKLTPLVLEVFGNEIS
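After 23 nl compound addition and a short centrifugation, plates sat for 2 hours at ambient temperature; polarization of fluorescence then indicated loss of VDR binding to peptide SRC2-3.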
KAT2A inh: qHTS Assay for Inhibitors of GCN5L2. Histone acetyltransferase KAT2A (Homo sapiens), Q92830. GCN5L2 HAT assay, ThioGlo1 CoA-SH fluorescence. Potency, µM (series often up to 58.9 µM), inactives show at the highest dose activity change, negative = inhibition, usual class: inhibitors. 390,000 tested, 0.21% active
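ThioGlo1-coupled HAT assay: 20nM GCN5L2, 70uM acetyl-CoA, 75uM H3(1-25) peptide, pH 7.5. Fluorescence read at 340/540nm at start and after 20 min at room temperature.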
TDP1 cell CPT: qHTS for Inhibitors of human tyrosyl-DNA phosphodiesterase 1 (TDP1): qHTS in cells in presence of CPT. 420,000 tested, 12% active. Potency, µM (doses to about 46.2 µM), inactives show top-dose activity change, negative = growth inhibition, most hits filed as inhibitors. chicken DT40 Tdp1-/-;hTDP1 cells + 20 nM CPT, ATP luminescence, 48 h; also: nearly all actives have a fitted effect of over 55% in size
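Cell growth measured by CellTiter-Glo luminescence after a minimum 48 h, 37 C compound exposure with 20 nM CPT in Tdp1-knockout DT40 cells stably expressing hTDP1, seeded 400/well; qHTS titration format.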
TDP1 cell noCPT: qHTS for Inhibitors of human tyrosyl-DNA phosphodiesterase 1 (TDP1): qHTS in cells in absence of CPT | Potency, µM (series often up to 46.2 µM), inactives show top-dose activity change, negative = growth inhibition, usual class: inhibitors | DT40 Tdp1-/- hTDP1 cells, no CPT, ATP luminescence, 48 h | 420,000 tested, 15% active; also: nearly all actives have a fitted effect of over 55% in size
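DT40 Tdp1-/-;hTDP1 cells, no CPT (DMSO vehicle only), 400 cells/well; compounds pin-transferred; ≥48 hr, 37 °C; CellTiter-Glo 30 min RT dark, luminescence read.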
PLK1 PBD inh: qHTS for Inhibitors of PLK1-PDB (polo-like kinase 1 - polo-box domain): Primary Screen. Serine/threonine-protein kinase PLK1 (Homo sapiens), P53350. Plk1 PBD binding of FITC phosphopeptide, fluorescence polarization. Potency, µM, inactives show max response, negative = inhibition, most hits filed as inhibitors. 360,000 tested, 2.8% active; also: series mostly up to about 57 µM; nearly all actives have a fitted effect of over 65% in size
The depositor's hits bear a star; ? = inconclusive; / = not tested or not shown; ! = a repeat was not active; [ ] = remark or other dose. In the library only some 18% were active in any assay of this set; here they are far more common. Calls follow the shape of the dose curve; as a rule, active = well fitted curve in the direction sought with a large enough effect; inconclusive = small, poorly fitted or top-dose-only effect, or another doubt; inactive = no such curve, though single readings can be large; an effect the other way counts as inactive or inconclusive. % is scaled to controls: 0 for no effect and ±100 for the full control effect; potency is read from the fitted curve at half-maximal effect.

SMILES	TDP1 block	VDR inh	KAT2A inh	TDP1 cell CPT	TDP1 cell noCPT	PLK1 PBD inh
COc1ccc(-c2[nH]ncc2[C@@H]2C[C@H]3CN(Cc4ccccc4C)C(=O)[C@]34CCCN24)cc1	4%	3%	1%	?	?	-4%
CN(C)S(=O)(=O)c1ccc(-c2csc(N/N=C/c3ccco3)n2)cc1	/	-10%	-2%	12µM*	8.2µM*	-12%
CCCCn1c(N)c(N(CC)C(=O)c2ccc(Cl)c([N+](=O)[O-])c2)c(=O)[nH]c1=O	-6%	-11%	-11%	-2%	1%	-6%
O=C(O)c1ccccc1[N+](=O)[O-]	3%	/	/	/	/	/
CCOc1ccccc1NC(=O)Cn1cc(C(=O)c2ccc(Cl)cc2)c(=O)c2ccc(C)nc21	6%	4%	0%	?	15µM*	/
Cc1ccc2nc(NC(=O)CSc3nccn3Cc3ccc(Cl)cc3)sc2c1	-1%	8%	-1%	-6%	-7%	/
C=CCc1cccc2cc(C(=O)Nc3ccc(CC(=O)O)cc3)c(=O)oc12	50µM*	-3%	-25%	9%	-5%	-16%
CCC(=O)c1ccc(OCCn2cnc3ccccc32)cc1	3%	?	-21%	-23%	?	?
CN(CCc1ccccc1)C(=O)c1ccc(NC(=O)Cc2ccc(NC(=O)C3CCN(C(=O)C4CC4)CC3)cc2)cc1	/	-14%	/	23µM*	?	-4%
O=C1NC(c2ccccc2)(C(F)(F)F)SC2=CCCCCN12 (stereo not given)	3%	-2%	-10%	-27%	-22%	-5%
O=C(Nc1ccccc1C(=O)O)c1ccc(Br)c(S(=O)(=O)NCc2ccccc2)c1	4%	-4%	-1%	?	?	-14%
O=c1cc(-c2ccccc2)oc2cc(O)c(O)c(O)c12	-3%	-14%	-4%	17µM*!	30µM*	-26%
CC(C(=O)N(C)c1ccccc1)N1CCN(C(=O)c2ccccc2)CC1 (stereo not given)	/	12%	-3%	16%	-12%	3%
Cc1ccc(S(=O)(=O)N2CCCC2CNC(=O)C(=O)NCc2ccccn2)cc1 (stereo not given)	-1%	18%	-5%	6%	-6%	-2%
O=C(O)c1cccc(NS(=O)(=O)c2cc(S(=O)(=O)c3ccc(Cl)cc3)ccc2Cl)c1	3%	-10%	-9%	-4%	-3%	-9%
Cc1c(Cl)cccc1NC(=O)Nc1ccc(C(N)=O)cc1	-5%	7%	-1%	6%	-24%	1%
Cc1ccc(C)c(N2CCN(C(=O)C3CCN(S(=O)(=O)c4cccc5nsnc45)CC3)CC2)c1	8%	11%	-15%	18µM*	18µM*	-8%
COc1ccc(NC(=O)c2cc(C3CC3)nc3c2c(C)nn3-c2ccccc2)cc1	8%	5%	-3%	?	-51%	/
Nc1nc(Cl)nc2c1ncn2[C@H]1C[C@H](O)[C@@H](CO)O1	3%	9%	-2%	0.18µM*	0.21µM*	-7%
COc1ccc(NC(=O)N2CC3(CCN(C(=O)c4c(C)noc4C)CC3)C2)cc1	/	15%	19%	19%	-14%	/
Cc1cc(=O)[nH]c2nnc(SCc3cccc(C(F)(F)F)c3)n12	5%	10%	-16%	15%	?	/
N#Cc1ccsc1NC(=O)CN1CCN(c2ccc(O)cc2)CC1	8%	-17%	19%	?	10µM*	-4%
O=C(c1ccc(S(=O)(=O)Cc2ccccc2Cl)c([N+](=O)[O-])c1)N1CCN(c2ccccn2)CC1	6%	-16%	-10%	3.7µM*	7.3µM*	?
CC(NC(=O)COc1ccccc1)C(=O)NCc1ccccc1Cl (stereo not given)	-2%	-7%	-2%	0%	-2%	-4%
Cc1cc(C(=O)N2CCCC(N3CCN(c4cccc(C(F)(F)F)c4)CC3)C2)c(C)o1 (stereo not given)	8%[56.1 µM]	-1%	?	16µM*	12µM*	-2%
SMILES	TDP1 block	VDR inh	KAT2A inh	TDP1 cell CPT	TDP1 cell noCPT	PLK1 PBD inh
CCCCNc1c(-c2ccc(OC)c(SC3CCCCC3)c2)nc2ccc(C)cn12	5%	0%	-19%	5.8µM*	8.2µM*	-18%
O=S(=O)(Nc1ccc(F)c(C(F)(F)F)c1)c1ccc(N2CCCCS2(=O)=O)cc1	4%	2%	-1%	21µM*	12µM*	/
CCN(CC(=O)Nc1ccccc1OC)CC(=O)Nc1c(Cl)ccc(C)c1Cl	3%	0%	-13%	?	15µM*	2%
C=C(C1=CCN(S(=O)C(C)(C)C)[C@@H]1CCO)c1ccccc1 (stereo not given in full)	/	-12%	/	7.3µM*	23µM*	-11%
O=C(CN(c1cccc(C(F)(F)F)c1)S(=O)(=O)c1ccccc1)Nc1cccc(Cl)c1	9%	0%	-11%	16µM*	15µM*	/
Cc1cc2nc(-c3cccc(Cl)c3)c(Cc3ccsc3)n2c(C)c1Br	/	/	/	?	?	-6%
O=[N+]([O-])c1cccc(COc2cccc(CN3CCCC3)c2)c1	/	4%	/	?	?	-14%
CCCSc1ccc([C@H]2N[C@@](Cc3ccccc3)(C(=O)OC)[C@H]3C(=O)N(CC)C(=O)[C@@H]23)cc1	-1%	4%	-11%	18µM*	18µM*	-13%
N#Cc1ccc(NC(=O)COC(=O)C2CCC2)cc1	/	/	/	2%	-28%	-4%
CCOc1ccc(NC(=O)CCS(=O)(=O)c2cccc3nonc23)cc1	12%	-6%	2%	-14%	-22%	/
Cn1c(N)c(C(=O)COC(=O)c2ccc([N+](=O)[O-])o2)c(=O)n(C)c1=O	-9%	33%	-6%	18µM*	?	-5%
O=C(O)c1cccc(Nc2ncnc3scc(-c4ccccc4)c23)c1	/	1%	-10%	?	?	/
Cc1cccc(C2C=C(c3ccc(C)c(C)c3)Nc3nnnn32)c1 (stereo not given)	3%	6%	-14%	2.6µM*	2.6µM*	/
CCCc1nc2oc3c(OC)ncnc3c2c2c1COC(C)(C)C2	5%	8%	-7%	?	21µM*	-6%
O=C(c1cc2cc(F)ccc2[nH]1)N1CCN(C(=O)c2ccco2)CC1	3%	-7%	?	?	21µM*	-9%
CC1=NN(c2cccc(F)c2)C(=O)/C1=C/c1ccc(N(C)C)cc1	4%	-4%	3%	-13%	-10%	-1%
